From PubChem BioAssay (NCI)
Compounds without any hit were thinned out: in the full panel of roughly 79,000, 15% have a hit. Cut-off read from the data, not from the text of the source: active = growth inhibition above about 70%; inactive = the rest.

Columns and labels:
[1] = NCI Yeast Anticancer Drug Screen. Data for the rad50 strain (AID 155);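 note: 0% = growth of vehicle-only cultures of the same strain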; conditions: S. cerevisiae rad50 strain growth inhibition; at 50.0 µM; active compounds read high
Outline: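 Inhibition values express reduced yeast growth in compound-treated cultures relative to vehicle-treated controls.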

[2] = NCI Yeast Anticancer Drug Screen. Data for the mec2-1 strain (AID 157); conditions: S. cerevisiae mec2-1 strain, at 50.0 µM, active compounds read high
Outline: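 Readout is yeast growth inhibition, normalised to vehicle-treated controls, in the mec2-1 strain exposed to compound.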

[3] = NCI Yeast Anticancer Drug Screen. Data for the sgs1 mgt1 strain (AID 161);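 note: 0% = growth of cultures given vehicle only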; conditions: S. cerevisiae sgs1 mgt1 strain, at 50.0 µM, active compounds read high
Outline: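 Percent growth inhibition was derived by comparing compound-exposed mutant yeast with vehicle-exposed cultures. The strain carries alterations in DNA damage repair.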

[4] = NCI Yeast Anticancer Drug Screen. Data for the cln2 rad14 strain (AID 165);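 note: 0% = growth equal to vehicle treated cultures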; conditions: S. cerevisiae cln2 rad14 strain, at 50.0 µM, active compounds read high
Outline: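 Relative to vehicle controls, growth inhibition of compound-treated cln2 rad14 yeast was recorded.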

[5] = NCI Yeast Anticancer Drug Screen. Data for the bub3 strain (AID 167); conditions: S. cerevisiae bub3 mutant strain, at 50.0 µM, active compounds read high
Outline: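 Steps: expose the mutant yeast strain to compound; grow alongside vehicle-treated cultures; measure growth; express inhibition against the vehicle cultures.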

[6] = NCI Yeast Anticancer Drug Screen. Data for the mlh1 rad18 strain (AID 175); conditions: S. cerevisiae mlh1 rad18 strain growth inhibition; at 50.0 µM; active compounds read high
Outline: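 Test agents were incubated with a yeast strain of defined genotype (DNA damage repair defect). Inhibition of growth was derived by comparison with vehicle-exposed cultures.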

Measured: growth inhibition

Cc1cc(N2CCC(N3CCCC3)CC2)nc(/N=C(\N)Nc2ccc(Cl)c(Cl)c2)n1
inactive: [1] 18.1% | [2] -2.25% | [3] -6.05% | [4] -3.7% | [5] 4% | [6] 34%

c1ncc2[nH]cnc2n1
inactive: [1] -14.6% | [2] -4.1% | [3] -11.6% | [4] -69.2% | [5] 8.15% | [6] 6.3%

CC1=NN(c2ccccc2)C(=O)/C1=C\N1CC(=O)NC1=S
inactive: [1] -50.9% | [2] -46% | [3] -11.3% | [4] 5.45% | [5] -49% | [6] -30.4%

O=C(N/N=C/c1ccccc1O)Nc1nn[nH]n1
inactive: [1] -15.8% | [2] -10.2% | [3] 16.1% | [4] -7.8% | [5] 0.85% | [6] 9%

Cc1cc2nc(CO)[nH]c2cc1C
inactive: [1] -2.95% | [2] -40% | [3] -24.2% | [4] 7.55% | [5] -5.65% | [6] 1.8%

CC(=O)OCC(=O)[C@@]1(O)CC[C@H]2[C@@H]3CC[C@@H]4C[C@H](O)CC[C@]4(C)[C@H]3C(=O)C[C@@]21C
inactive: [1] 19.7% | [2] 7.15% | [3] 25.4% | [4] 7.75% | [5] -2.85% | [6] 20.6%

CN(C)c1nc2c([nH]1)c(=O)n(C)c(=O)n2C
inactive: [1] 22.4% | [2] -15.2% | [3] 2.2% | [4] 5.2% | [5] -10.1% | [6] 5.45%

COC(=O)Nc1nc2ccc(C(=O)c3cccs3)cc2[nH]1
inactive: [1] -1.25% | [2] 33.4% | [3] 17.5% | [4] -35% | [5] 24.4% | [6] 19%

C#Cc1cccc(NC(=O)c2ccc(Cl)cc2Cl)c1
inactive: [1] 9.95% | [2] -9.7% | [3] 26.6% | [4] 24.2% | [5] 25% | [6] 15.7%

CCOc1ccc(Br)cc1/C=N\N=C\c1cc(Br)ccc1OCC
inactive: [1] -9.15% | [2] -29.2% | [3] -1.65% | [4] 13.3% | [5] 4.25% | [6] -10.3%

COc1cc(C(=O)N/N=C/c2cccc([N+](=O)[O-])c2)cc(OC)c1OC
inactive: [1] -5.5% | [2] -13.4% | [3] -41.9% | [4] 24.4% | [5] -39.2% | [6] -64.5%

CCCCNC(=O)C(=O)NCCCC
inactive: [1] 10.8% | [2] 7.2% | [3] 4.6% | [4] 28.6% | [5] 7% | [6] 1.75%

NC(CSC(c1ccccc1)(c1ccccc1)c1ccccc1)C(=O)O (configuration not stated)
inactive: [1] 1.4% | [2] -18.8% | [3] -28.9% | [4] 20.8% | [5] -8.25% | [6] -42.2%

O=C1c2ccccc2C(=O)N1OCc1ccccc1
inactive: [1] -18.1% | [2] -30.6% | [3] -14.4% | [4] 3.05% | [5] -20% | [6] -32.7%

C=CCNc1ccccc1
inactive: [1] 31.2% | [2] 4.35% | [3] 7.55% | [4] -36.6% | [5] 17.6% | [6] 13.7%

CC1C(=O)c2ccccc2CC1C(=O)O (configuration not stated)
inactive: [1] -1.6% | [2] -15.6% | [3] 7.8% | [4] -22.2% | [5] -5.1% | [6] -21%

CCOC(=O)C1=C(Nc2ccc(Br)cc2)C(=O)N(CC)C1
inactive: [1] 12.7% | [2] 1.2% | [3] 33% | [4] 14.9% | [5] 42.7% | [6] 19.1%

CCS(=O)(=O)c1cc(=O)[nH]c(=O)[nH]1
inactive: [1] 22.1% | [2] 24.9% | [3] -30.9% | [4] 32.5% | [5] -1.45% | [6] -1.6%

CC1OC(Oc2c(-c3ccc(O)c(O)c3)oc3cc(O)cc(O)c3c2=O)C(O)C(O)C1O (configuration not stated)
inactive: [1] 21.4% | [2] -8.25% | [3] 14.2% | [4] 8.6% | [5] 20.9% | [6] 38.4%

CNC(=S)NC(C)(C)C
inactive: [1] -14% | [2] -17.3% | [3] -20.6% | [4] -29.2% | [5] -18.8% | [6] -20%

C=CCc1cc(C(C)=O)cc(OC)c1O
inactive: [1] -16.1% | [2] -6.7% | [3] 5.7% | [4] -16.5% | [5] -34.4% | [6] -19.4%

COc1cc(CCN=Cc2ccccc2O)c([N+](=O)[O-])cc1OC
inactive: [1] -3.6% | [2] -10.5% | [3] 16.1% | [4] 11.7% | [5] -7.05% | [6] -2.35%

CC(C)C(C#N)(C(C)C)C(C)C
inactive: [1] 23.3% | [2] 15.4% | [3] 4% | [4] -29.6% | [5] -1.95% | [6] 22.4%

CCOc1ccc(/C=N/N=C(N)N)cc1OCC
inactive: [1] -31.4% | [2] -18% | [3] -17.6% | [4] -53.4% | [5] -8.4% | [6] -11.9%

COc1ccc(NC(=O)CCl)cc1
inactive: [1] 29.7% | [2] 12.8% | [3] 24.4% | [4] 17.9% | [5] 36.7% | [6] 23.6%

Cc1cc(N)c(S(=O)(=O)O)c(N)c1
inactive: [1] -31.9% | [2] 5.65% | [3] -4% | [4] -15.1% | [5] 11.8% | [6] -57.8%

Cc1ccc(/C=C2\SC(=S)N(c3ccc(F)cc3)C2=O)o1
inactive: [1] 14.7% | [2] 10.9% | [3] 28.4% | [4] 17.4% | [5] 15.8% | [6] 23.9%

O=[N+]([O-])c1ccc(S(=O)(=O)NN=C2CCCCC2)cc1
inactive: [1] 19.9% | [2] 13.2% | [3] 8.1% | [4] -31% | [5] 8.85% | [6] 37.8%

CC1CCCCN1C(=S)Nc1ccc(S(=O)(=O)N2CCCCC2)cc1 (configuration not stated)
inactive: [1] -18.6% | [2] -29.2% | [3] -5.75% | [4] -11.2% | [5] -19.1% | [6] -18.7%

O=P(O)(O)OCC(O)CO (configuration not stated)
inactive: [1] -4.6% | [2] -7.3% | [3] 8.95% | [4] 25.3% | [5] -22.1% | [6] -10.5%

CCCC(C)OCC(=O)O (configuration not stated)
inactive: [1] 31.6% | [2] -3.4% | [3] 1.55% | [4] 4.35% | [5] -1.25% | [6] -7.1%

O=c1c2ccccc2c(Br)c(Br)c2ccccc12
inactive: [1] 11.4% | [2] -12.4% | [3] 15.6% | [4] 3.3% | [5] 9.15% | [6] 27.4%

O=C(Cc1ccc(OCc2ccccc2)cc1)NCc1ccc2c(c1)OCO2
inactive: [1] 3.2% | [2] -5.5% | [3] -1.2% | [4] -10.8% | [5] 17.5% | [6] -9.5%

O=C(O)c1cc([N+](=O)[O-])ccc1Cl
inactive: [1] 27.9% | [2] 11.2% | [3] 7.15% | [4] 21% | [5] 21.9% | [6] 34.4%

O=C(O)c1cccc([N+](=O)[O-])c1O
inactive: [1] -41.4% | [2] 1.35% | [3] 8.95% | [4] -0.7% | [5] -0.8% | [6] 14.4%

Nc1ccc(N=Nc2ccc(S(=O)(=O)O)cc2)c2ccccc12
inactive: [1] -0.3% | [2] 3.15% | [3] -22.4% | [4] -25.9% | [5] 1.75% | [6] 9.05%

COc1ncnc2c1cnn2C
inactive: [1] 7.6% | [2] 3.6% | [3] 13.3% | [4] -35.1% | [5] -3.85% | [6] 2.9%

COc1ccc(-c2cc3c(nn2)-c2ccccc2C3=O)cc1
inactive: [1] 1.1% | [2] -16.7% | [3] -13% | [4] -10.4% | [5] -19.1% | [6] 5.45%

S=C1CCCCCN1
inactive: [1] 47.6% | [2] 17.8% | [3] 42.6% | [4] 9.95% | [5] 30.4% | [6] 30.8%

CCCCC1C(=O)N(c2ccccc2)N(c2ccccc2)C1=O
inactive: [1] -5.2% | [2] -10.6% | [3] -2.65% | [4] -5.75% | [5] -4.2% | [6] -19.1%

O=C(Cc1nc2ccc([N+](=O)[O-])cc2nc1CC(=O)c1cccnc1)c1cccnc1
inactive: [1] 14.3% | [2] 10.5% | [3] -1.35% | [4] 15.2% | [5] -3.85% | [6] 9.6%

O=[N+]([O-])c1cccc(C(F)(F)F)c1
inactive: [1] -3.9% | [2] -12.1% | [3] -9.1% | [4] -23.9% | [5] 34.3% | [6] -9.85%
